# According to PubChem BioAssay (NCI):
# Several values for one entry are separate records, joined by “and”; a condition that tells them apart may be missing. Equal entries are not always repeated. This is part of a sample that, as a whole, favours compounds with a hit. Of some 83,000 tested, about 20% had one in any assay.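 Activity criterion: percent growth below 10, measured after cells in 96-well plates were exposed to a single compound concentration for 48 hours.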 A number with no mark means an inactive call. Activity calls are given as the source filed them.
# Tested on: OVCAR-5 ovarian
# Experiment: NCI-60 one-dose screen, 48 h (100 = growth as untreated, 0 = no growth, -100 = all killed)
# Conditions: 10 µM
# Description: Growth inhibition of the OVCAR-5 human tumor cell line is measured as a screen for anti-cancer activity. Cells are grown in 96 well plates and exposed to the test compound for 48 hours. Compounds are tested at a single concentration, which is 10^-5 M for most compounds. The reported endpoint is percent growth (GI% or GIPRCNT), where numbers from 0 - 100% represent growth inhibition, and numbers from -100% - 0 represent cell death. For example, a value of 40 represents 60% growth inhibition. A value of 0 means no net growth occurred over the course of the experiment. A value of -40 indicates 40% of cells at the beginning of the experiment died by the end of the experiment. A value of -100 means all cells are dead at the end of the experiment.
# NCI-60 Human Tumor Cell Lines Screen was performed using the standard one-dose NCI protocol, which is described in more detail at https://dtp.cancer.gov/discovery_development/nci-60/default.htm.
# Compounds with GIPRCNT values below 10 were considered active. Activity score was based on GIPRCNT using the following formula: […]
# Score is 0 for GIPRCNT values of 100 or above, 50 for GIPRCNT values of 0, and 100 for GIPRCNT values of -100.
row,SMILES,growth
1,O=C(O)CCCc1ccc(N(CCCl)CCCl)cc1,97.7% and 81.1%

# Same assay, conditions: 10 µM unless noted
row,SMILES,growth
1,CC(=O)c1cccc(S(=O)(=O)F)c1,90.5%
2,C[C@]12CC[C@@H](OC(=O)N(CCCl)N=O)C[C@@H]1CC[C@@H]1[C@@H]2CC[C@]2(C)C(=O)CC[C@@H]12,114%
3,CO[C@@H]([CH2][Hg][O]C(=O)c1ccccc1)[C@@H]([CH2][Hg][O]C(=O)c1ccccc1)OC,111%
4,N#CCC(=O)c1ccccc1,105%
5,O=S1(=O)OCCO1,96.3%
6,O=C(NC(Cl)=C(Cl)Cl)P(=O)(c1ccccc1)c1ccccc1,105%
7,O=CC1(c2ccccc2)CCN(Cc2ccccc2)CC1,107%
8,N#CCc1ccc(CC#N)cc1,104%
9,NC1CN2CCC1CC2 (stereo not given),95.5%
10,C[N+]1(CC#CC[N+]2(C)CCCC2)CCCC1,101%
11,N[C@@H](CCC(=O)CCl)C(=O)O,98% [20 µM]
12,Cc1cc(Br)c([N+](=O)[O-])cc1[N+](=O)[O-],107%
13,Oc1cc(N2CC2)c(O)cc1N1CC1,2.7% (active)
14,COc1ccn(C)c(=O)c1C#N,105%
15,N#CCN(CC#N)[N+](=O)[O-],103%
16,Cn1cc(-c2csc(-c3cn(CCCCN4CCOCC4)c4ccc(F)cc34)n2)c2cccnc21,79.5%
17,N#Cc1ccc(Cl)cc1,109%
18,CC[C@H](C)[C@H](NC(=O)CN(C)C)C(=O)N(C)[C@H](C[C@@H](OC(C)=O)c1nc(C(=O)NC23C4C5C2C2C3C4C52C(=O)OC)cs1)C(C)C (stereo not given in full),71.4%
19,OCCNC1CCCCC1,98%

row,SMILES,growth
1,CC(=O)Nc1nc2c(s1)C1=CC[C@H]3[C@@H]4CC[C@H](OC(C)=O)[C@@]4(C)CC[C@@H]3[C@@]1(C)CC2,92.7%
2,O=P1(N(CCCl)CCCl)NCCCO1 (stereo not given),108%
3,CC1=CC(=Nc2ccc(N(CCCl)CCCl)cc2)C=C(C)C1=O,35%
4,CC(Oc1ccc(-c2ccccc2)cc1)C(=O)O (stereo not given),108%
5,CC1=CC(=O)CCC12CCOC2=O (stereo not given),96.7%
6,c1ccc(CCN2CCCCC2)nc1,98.6%
7,CC1=C2[C@H]3OC(=O)[C@@H](C)[C@@H]3CC[C@@]2(C)C=CC1=O,90.7%
8,N#CC(NC(=O)CCl)=C(Cl)Cl,44.4%
9,O=C=Nc1ccc(Br)cc1,109%
10,NC(=O)c1c(Br)c(Br)c(Br)c(Br)c1C(=O)O (tested in a mixture with another compound),94.5% and 97.3%
11,C[C@H](O)CCC(=O)c1ccoc1,106%
12,CC/C(Cc1ccccc1)=C(\c1ccc(OCCN2CCCC2)cc1)c1ccc(OC(=O)NCc2ccccc2)cc1,75.9%
13,CC[CH2][Sn]([Cl])([Cl])[CH2]CC.Oc1ccccc1C=NCCN=Cc1ccccc1O,97.1% and 84.2%
14,Oc1cc(Cl)ccc1Oc1ccc(Cl)cc1Cl,86.2%
15,CO/N=C1\CC[C@]2(C)[C@H]3CC[C@]4(C)C(=O)CC[C@H]4[C@@H]3C[C@@H]3SC(N)=N[C@@]32C1,105%
16,CCC(Br)(CC)C(=O)NC(N)=O,101%
17,COc1ccc2c(c1)C1(C)CCN(C)CC(C1)C2O (stereo not given),99.3%
18,Oc1ccccc1C=NCCN=Cc1ccccc1O.[Fe],118%
19,CCN1C(=O)CC(=O)N(CC)C1=S,85.7%

# Same assay, conditions: 75 µM
row,SMILES,growth
1,O=C(O)CCCc1ccc(N(CCCl)CCCl)cc1,66.4%
